The list is not random: actives were taken first. Their share in the collection is about 7.3%.
VACV mCherry inh = vaccinia inhibition (mCherry reporter) | Vaccinia virus mCherry reporter infection, fluorescence | Potency, µM (top dose mostly 36.5 µM), hits mostly inhibitors | 310,000 compounds, 0.63% hits | AID 720579; calls by dose curve; tested in A549 cells; note: nearly all actives have a fitted effect of over 35% in size
HCV inh = HCV inhibition. Huh7.5.1 HCVcc-Cre infection, luciferase reporter, 44 h. Potency, µM (series often up to 41.8 µM), actives largely listed as inhibitors. 340,000 compounds, 3.4% hits; active = well fitted inhibition curve with a large enough effect; inconclusive = small, poorly fitted or top-dose-only effect, or another doubt; inactive = no such curve, though single readings can be large or run the other way
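Luciferase read-out (15 sec integration) after a 15 min room-temperature substrate step quantifies HCVcc-Cre infection. Cells, 1,000 per well, had compound added 4 h post-plating, then virus at ~0.5 moi, and were cultured 44 h.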
HCMV inh = human cytomegalovirus inhibition; HFF cells, HCMV-luciferase reporter, 72 h; active compounds read low; activity change, negative = inhibition, % at 57.5 µM; 410,000 compounds, 4.5% hits; in the data active = activity change below about -60%; inconclusive = no clear call, values can overlap the other calls; inactive = above about -39%
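HFF cells seeded 16 h at 37C, treated with compounds, infected with luciferase-reporter HCMV at MOI 1 PFU/cell; luciferase read at 72 h post infection, normalized to buffer-only and Salinomycin controls.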
VACV Venus inh = inhibitors of vaccinia virus (Venus reporter). Vaccinia virus Venus reporter expression, fluorescence. Potency, µM (top dose mostly 36.5 µM), hits mostly inhibitors. 330,000 compounds, 0.46% hits. AID 720580; calls by dose curve; tested in A549 cells; note: nearly all actives have a fitted effect of over 30% in size
FMDV inh = foot and mouth disease virus antiviral activity; FMDV antiviral cell-based qHTS; Potency, µM (series often up to 57.9 µM), usual class: inhibitors; 410,000 compounds, 1.2% hits; AID 1159524; calls by dose curve; tested in HEK293T cells; note: read-out not given here; nearly all actives have a fitted effect of over 45% in size
Each line names hits and unclear results; the compound was inactive in the other large screens; ! = not active in a repeat.

CCc1ccc(CN(C)C(=O)c2cc(COc3cccc4cnccc34)on2)cc1	HCV inh 7.94µM, HCMV inh -99.0, FMDV inh inconclusive (no result: VACV mCherry inh, VACV Venus inh)
Cc1ccc(CNC(=O)COC(=O)C2CC2)cc1	none (no result: VACV mCherry inh, VACV Venus inh)
CN(C)CCCN(C(=O)c1ccc(S(=O)(=O)N2CCc3ccccc32)cc1)c1nc2ccc(F)cc2s1	none
Cc1nc2ccccc2c(=O)n1/N=C/c1ccc(O)cc1	none (no result: FMDV inh)
Cc1nc(SCc2cc(=O)c3cccc(F)c3[nH]2)n[nH]1	none (no result: HCV inh)
CCOC(=O)c1csc(N)c1-c1ccc([N+](=O)[O-])cc1	HCV inh inconclusive, HCMV inh -71.5 (no result: VACV mCherry inh, VACV Venus inh)
COc1ccccc1-c1cc(C(=O)N2CCN(c3ccccc3)CC2)no1	none
Cc1ccc(N(CC2=NCCN2)c2cccc(O)c2)cc1	HCV inh inconclusive, HCMV inh -66!
O=C(C[n+]1cccc(Br)c1)c1ccc(O)c(O)c1	none (no result: HCV inh, HCMV inh, FMDV inh)
COc1ccccc1N1CCN(C(=O)c2c(C)noc2C)CC1	none
COc1ccc(CC(=O)Nc2cccc(S(=O)(=O)N3CCCCCC3)c2)cc1OC	VACV mCherry inh inconclusive, HCV inh inconclusive, HCMV inh -83, FMDV inh inconclusive
CC(=NNC(=S)N1CCN(c2ccccn2)CC1)c1nccs1	VACV mCherry inh 2.8µM, HCV inh 1.3µM, VACV Venus inh inconclusive (no result: HCMV inh)
C=CCNc1ncnc2c1cnn2-c1ccc(C)cc1C	none
NC(=O)CC(NC(=O)Cc1cccc2ccccc12)c1ccc(NCC2CC2)c([N+](=O)[O-])c1 (stereo unspecified)	none
CCOc1ccc(CCN2C(=S)N([C@@H](Cc3ccc(O)cc3)CN3CCC[C@@H]3CN3C(=S)NC[C@@H]3CC(C)C)C[C@@H]2Cc2ccc(O)cc2)cc1	VACV mCherry inh inconclusive, HCMV inh -63.4, VACV Venus inh inconclusive (no result: HCV inh)
Cc1ccccc1Nc1nnc(-c2ccc(C)c(S(=O)(=O)N3CCCCC3)c2)c2ccccc12	VACV mCherry inh inconclusive, HCMV inh -63 (no result: HCV inh)
CCCOc1ccc(CN(C(=O)c2nc(SC(C)C)ncc2Cl)C2CCS(=O)(=O)C2)cc1 (stereo unspecified)	HCMV inh -63 (no result: HCV inh)
CC(SC1=NS(=O)(=O)c2ccccc21)C(=O)O (stereo unspecified)	none (no result: HCV inh, HCMV inh, FMDV inh)
Cc1c(C(=O)N2CCCCCC2)c(S(=O)(=O)N(Cc2ccccc2)C(C)(C)C)c(C)n1C	none (no result: HCV inh)
Cc1cc(Cl)c(C)c(S(=O)(=O)N2CCN(CC(=O)N3CCOCC3)CC2)c1Cl	HCV inh inconclusive, HCMV inh active (no result: VACV mCherry inh, VACV Venus inh)
N#Cc1c(N)nc(SCc2ccncc2)c(C#N)c1-c1cccs1	VACV mCherry inh inconclusive, HCV inh 0.562µM, HCMV inh inconclusive, VACV Venus inh inconclusive, FMDV inh 15.8µM
CCCCn1nc(C(=O)NCC(c2cccs2)N2CCOCC2)c2ccccc2c1=O (stereo unspecified)	HCV inh inconclusive, HCMV inh inconclusive, FMDV inh 32µM (no result: VACV mCherry inh, VACV Venus inh)
O=C(Nc1ccc(Nc2ccccc2)cc1)c1ccc(F)cc1	HCV inh 10µM
Cc1ccc(C(NC(=O)N2CCCCC2)=C(Cl)Cl)cc1F	HCV inh inconclusive, HCMV inh -80, FMDV inh inconclusive (no result: VACV mCherry inh, VACV Venus inh)
S=C(NC1CCCC1)N1CCN(c2ccccn2)CC1	HCMV inh -62
O=C(Nc1ccc(NC(=O)c2cc3ccccc3o2)cc1)c1ccc2c(c1)OCCO2	HCV inh inconclusive, HCMV inh inconclusive, FMDV inh inconclusive
C[C@@H]1CC[C@]2(C(=O)O)CC[C@]3(C)C(=CCC4[C@]56CC[C@@](O)(OC5)C(C)(C)C6CC[C@]43C)C2[C@H]1C (stereo partly specified)	HCV inh 2µM, FMDV inh inconclusive (no result: HCMV inh)
COc1ccc(/C=C\C(=O)c2c(O)ccc3c(C)cc(=O)oc23)cc1OC	HCV inh 10µM, HCMV inh -94, VACV Venus inh inconclusive, FMDV inh 35µM
CCC(=O)N1CCN(c2ccc(-n3c(=O)ccc4cnc5ccc(-c6cnc7ccccc7c6)cc5c43)cc2C(F)(F)F)CC1	HCMV inh -83.0 (no result: VACV mCherry inh, HCV inh, VACV Venus inh, FMDV inh)
COc1ccc(NC(=O)CSc2ccccc2)cc1S(=O)(=O)N1CCOCC1	none
